Drawing on PubChem BioAssay (NCATS), this text covers Potency and outcome for 6 compounds.

Structures are written as SMILES. Results filed as inconclusive are left out. A number with no mark means an inactive call. Active and inactive are the calls of the source. Unless noted, calls follow the shape of the dose curve; as a rule, active = well fitted curve in the direction sought with a large enough effect; inconclusive = small, poorly fitted or top-dose-only effect, or another doubt; inactive = no such curve, though single readings can be large; an effect the other way counts as inactive or inconclusive.

Assay [1] in a line: HEK-293 Cancer Cell Toxicity qHTS against the NCATS CANVASS Library (AID 1347355). The gist of the method:
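Luminescent ATP read-out (CellTiter-Glo, 15min at room temperature) measures survival after cells face an 11-point compound series for 72 hours at 37 degrees C/5% CO2.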

The test system of assay [2] is NAD(P)H diaphorase (Clostridium kluyveri). Nature of the assay: Diaphorse counterscreen qHTS: Assay Interference Panel against the NCATS CANVASS Library (AID 1347362). In a few lines: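 Clostridium kluyveri diaphorase in PBS with 0.01% Tween-20 was preincubated 15 min at room temperature in the dark with compounds (11-point series). Resorufin fluorescence (ex 525/20, em 598/25) was read 5 min after adding resazurin/NADH.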

Assay [3] in a line: KB-8-5-11 Cancer Cell Toxicity qHTS against the NCATS CANVASS Library (AID 1347364). In a few lines: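 Plate 500 KB-8-5-11 cells per well in DMEM + 10% FBS, add compounds by pin transfer, incubate 72 hr at 37C. Add CellTiter-Glo, wait 10 minutes at room temperature, read luminescence.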
Assay [4] can be described thus: KB-3-1 Cancer Cell Toxicity qHTS against the NCATS CANVASS Library (AID 1347366). In a few lines:
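Luminescence from CellTiter-Glo (10 min, room temperature) measured KB-3-1 viability after 72 hr compound exposure at 37C. Cells were seeded at 500/well and tested in an 11-point series.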

The nature of assay [5]: qHTS for Inflammasome Signaling Inhibitors: IL-1-beta AlphaLISA screen against the NCATS CANVASS Library (AID 1347379). The gist of the method: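 THP-1 cells pretreated 1 hr with compound (up to 57.5 uM final), then stimulated with LPS (250 ng/mL final) and ATP (1.25 mM final). Secreted IL-1B measured by AlphaLISA after 16 hr; glyburide as positive control.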
A short description of assay [6]: qHTS assay for small molecule disruptors of mitochondrial membrane potential screened against the NCATS CANVASS Library (AID 1347389). In a few lines: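 HepG2, 2,000 cells/well, attached overnight; compound 1 hr, 37C, 5% CO2; Mito-MPS dye 30 min, 37C; fluorescence 535 nm (monomer) and 590 nm (aggregate); decreased 590/535 ratio = depolarization.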
The nature of assay [7]: Viability qHTS for inhibitors of the SERCaMP assay screened against the NCATS CANVASS Library (AID 1347400). In a few lines:
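SH-SY5Y SERCaMP MJH297 cells, 1000/well; 4 h settle, 37C/5% CO2; pin-transferred cpds; 48 h; CellTiter-Glo lum. Pos ctrl bortezomib 0.0001 - 4.6 uM.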

Assay [8] can be described thus: qHTS for inhibitors of Rabies Virus screened against the NCATS CANVASS Library (AID 1347402; calls by dose curve).
Assay [9] in a line: qHTS for Hypoxia signaling pathway (HIF-1) antagonists against the NCATS CANVASS Library (AID 1347374). In a few lines: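 HRE-bla ME-180 cells in medium with 0.5% dialyzed FBS received compounds (11-point series) plus CoCl2 (60 uM addition stock) for 17 hrs at 37C. Beta-lactamase activity read with CCF4 (405 nm ex, 460/530 nm em); CellTiter-Glo viability measured in same wells.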

The nature of assay [10]: qHTS for inhibitors of Wild type Zika virus screened against the NCATS CANVASS Library (AID 1347396). In a few lines: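 Vero 766 (African green monkey) cells, 1000 per well, attached overnight, then compounds were added in an 11-point series before wild-type Zika virus infection. After 72 h at 37C, cell viability was read as CellTiter Glo luminescence.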

Regarding `CO[C@H]([C@@H](C)[C@H]1O[C@]1(C)C[C@H](C)/C=C/C=C(\C)[C@H]1O[C@@H](CC(=O)O)CC[C@@H]1C)[C@@H](C)O`, the Potency in [1] is 0.0209 µM (active); in assay [3], 0.0264 µM (active); in assay [4], 0.0264 µM (active); in assay [5], 0.0385 µM (active); in [7], 0.048 µM (active). Besides, the Potency result in assay [2] and in [6] was “inactive” in each case. For the same compound, the outcome in assay [8] was inactive.

Regarding `O[C@H]1C=C[C@@]23CCN(Cc4cc5c(cc42)OCO5)[C@@H]3C1`, the Potency result in [1], in assay [2], in [3], in assay [4], in assay [9] and in [5] was “inactive” each time. For the same compound, the Potency entry in assay [6], in assay [10] and in assay [7] was “inactive” each time. Moreover, the compound was classed as inactive in assay [8].

For `C=CC(C)(C)[C@@]12C[C@H]3C(=O)N/C(=C/c4cnc[nH]4)C(=O)N3[C@@H]1Nc1ccccc12`, the Potency result in assay [2], in assay [3], in [4], in [9], in assay [5] and in assay [6] was “inactive” in each case. Moreover, the Potency result in [10] and in assay [7] was “inactive” in each case. Besides, in [8], the outcome was inactive.

Consider `C[C@]12CCC3[C@@H](CC[C@@H]4C[C@@H](O)CC[C@]34CO)[C@@]1(O)CC[C@@H]2C1=CC(=O)OC1` (stereo partly specified), for which the Potency in assay [1] is 1.87 µM (active); in [3] it was 0.935 µM (active); in [4], 1.32 µM (active); in assay [9], 0.941 µM (active); in assay [5] it was 1.93 µM (active); in [7] it was 1.91 µM (active). The Potency result in [2] and in [10] was “inactive” each time.

As to `CO[C@@]12c3c(C)cc(O)c4c(=O)occ(c34)C(=O)[C@@H]1[C@]13COC(=O)c4c(O)cc(C)c(c41)C(=O)[C@H]2[C@@H]3OC(C)=O`, the Potency entry in [1], in assay [3], in assay [4], in assay [9], in [5] and in assay [10] was “inactive” in each case. The Potency entry in [7] is “inactive”. In addition, the Potency in assay [6] is 16.6 µM (active). For the same compound, the result in [8] was inactive.

With `COC1=C(C2=C(OC)C(=O)c3cc4c(c(O)c3C2=O)C(=O)O[C@H](C)C4)C(=O)c2c(cc3c(c2O)C(=O)O[C@H](C)C3)C1=O`, the Potency entry in [1], in [3], in assay [4], in assay [10] and in [7] was “inactive” throughout. Besides, in [2], the Potency is 1.45 µM (active). Moreover, in [8], the call was inactive.
